The text below walks through data of the supplement of paper PMC9925115.

± gives the uncertainty stated by the source.

In the experiment the test system is FLX1. The experiment in a line: cell viability z-score within plate (CellTiter-Glo), mean of 3 biological replicates; higher = higher viability relative to plate (less growth inhibition). As to conditions: 2 µM; time (hr): 120. Here is the method: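 FLX1 fibrolamellar carcinoma cells (DNAJB1-PRKACA fusion), 600 cells/well in 384-well plates, treated with a Selleck kinase inhibitor library (L1200) at 2 uM for 5 days (120 hr); viability by CellTiter-Glo. A z-score was computed within each plate and averaged over three biological replicates.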
In the case of `O=C(NOC[C@H](O)CO)c1ccc(F)c(F)c1Nc1ccc(I)cc1F`, the “cell viability z-score within plate” value is -1.16 ± 0.84. Consider `COc1ncc(-c2ccc3nccc(-c4ccnnc4)c3c2)cc1NS(=O)(=O)c1ccc(F)cc1F`, for which the “cell viability z-score within plate” value worked out at 0.539 ± 0.32.

Regarding `Nc1ccc(C(=O)Nc2cccc(-c3nc(N4CCOCC4)c4oc5ncccc5c4n3)c2)cn1`, the “cell viability z-score within plate” value stood at 0.775 ± 0.24.

`O=C1Nc2ccc(I)cc2/C1=C/c1cc(Br)c(O)c(Br)c1`: the “cell viability z-score within plate” value worked out at 1.53 ± 0.35.

`Cc1nc(NC(=O)N2CCC[C@H]2C(N)=O)sc1-c1ccnc(C(C)(C)C(F)(F)F)c1` [Alpelisib (BYL719)]: the “cell viability z-score within plate” value came out at 0.524 ± 0.28.

Consider `COc1ccc(-c2ccc3ncc4c(c3c2)n(-c2ccc(N3CCNCC3)c(C(F)(F)F)c2)c(=O)n4C)cn1`, for which the “cell viability z-score within plate” value amounted to 0.514 ± 0.38. With `O=C(NCc1cccc(O)c1)Nc1nc(-c2ccncc2)cs1`, the “cell viability z-score within plate” value came to 0.289 ± 0.42. Next, `COc1cc(F)c(F)c(Nc2ccc(I)cc2F)c1NS(=O)(=O)C1(C[C@H](O)CO)CC1` [Refametinib (RDEA119, Bay 86-9766)]: -1.34 ± 1.7; `O=C(NC(NC(=S)Nc1ccc(F)c([N+](=O)[O-])c1)C(Cl)(Cl)Cl)C(c1ccccc1)c1ccccc1` (stereo not given): 0.309 ± 0.51; `CC(=O)Nc1nc(C)c(-c2ccc(Cl)c(S(=O)(=O)NCCO)c2)s1`: -0.0789 ± 0.1. Next, `c1cncc(CN2CCC(n3ncc4c(N5CCOCC5)nc(-c5ccc6[nH]ccc6c5)nc43)CC2)c1`: 0.437 ± 0.062; `C#Cc1cccc(Nc2ncnc3cc(OCCOC)c(OCCO)cc23)c1`: -0.584 ± 1.3.

For `CC(C)(C)c1cc(/C=C(\C#N)C(N)=S)cc(C(C)(C)C)c1O` [Tyrphostin AG 879], the “cell viability z-score within plate” value is 0.585 ± 0.3. Take `CNc1nc(Nc2cn(C(C)(C)C#N)nc2C)ncc1C(F)(F)F`: the “cell viability z-score within plate” value is 0.707 ± 0.76. Next, `CN1CCC(COc2cnc(-c3cccc(Cn4nc(-c5cccc(C#N)c5)ccc4=O)c3)nc2)CC1`: -0.645 ± 0.46; `NC1(c2ccc(-c3nc4ccn5c(=O)[nH]nc5c4cc3-c3ccccc3)cc2)CCC1`: -0.0746 ± 0.54.

Regarding `O=C(NOCC(O)CO)c1cc(Br)c(F)c(F)c1Nc1ccc(I)cc1F` (stereo not given), the “cell viability z-score within plate” value came to 0.628 ± 0.22. Take `CN(C)Cc1cccc(N=C(c2ccccc2)c2c(O)[nH]c3cc(C(=O)N(C)C)ccc23)c1`: the “cell viability z-score within plate” value was found to be 0.69 ± 0.34. Take `O=C(Nc1c[nH]nc1-c1nc2ccc(CN3CCOCC3)cc2[nH]1)NC1CC1`: the “cell viability z-score within plate” value was 0.178 ± 0.39.

`C=CC(=O)Nc1cccc(Nc2nc(Nc3ccc(NC4CN(CCF)C4)cc3OC)ncc2C(F)(F)F)c1`: the “cell viability z-score within plate” value was -0.00318 ± 1.3. For `O=c1cc(-c2cccc3c2Sc2ccccc2S3)oc(N2CCOCC2)c1`, the “cell viability z-score within plate” value is 0.731 ± 0.28. Next, `O=c1c(O)c(-c2ccc(O)c(O)c2)oc2cc(O)cc(O)c12` [Quercetin]: 1.1 ± 0.51. As to `CNC(=O)Nc1ccc(-c2nc(N3CC4CCC(C3)O4)c3cnn(C4CCC5(CC4)OCCO5)c3n2)cc1`, the “cell viability z-score within plate” value worked out at 0.631 ± 0.77. Next, `CCc1cnn2c(NCc3ccc[n+]([O-])c3)cc(N3CCCC[C@H]3CCO)nc12`: 0.031 ± 0.76; `O=C(NCCCNc1nc(Nc2cccc(NC(=O)N3CCCC3)c2)ncc1I)c1cccs1`: -0.658 ± 0.97. Next, `C=CC(=O)Nc1ccc2ncnc(Nc3ccc(OCc4cccc(F)c4)c(Cl)c3)c2c1`: 0.819 ± 0.26; `CN1CCN(C2CCN(C(=O)Nc3cc(Oc4ccc(NC(=O)C5(C(=O)Nc6ccc(F)cc6)CC5)c(F)c4)ccn3)CC2)CC1` [Golvatinib (E7050)]: 0.521 ± 0.14.

Take `Cc1ccc(C(=O)Nc2ccc(CN3CCN(C)CC3)c(C(F)(F)F)c2)cc1C#Cc1cnc2cccnn12`: the “cell viability z-score within plate” value was -1.09 ± 0.7. In the case of `C[C@H](NC(=O)/C(C#N)=C/c1cccc(Br)n1)c1ccccc1`, the “cell viability z-score within plate” value is 0.427 ± 0.59. Next, `C=CC(=O)Nc1cccc(Sc2nc(Nc3ccc(N4CCN(C)CC4)cc3)ncc2Cl)c1`: 0.081 ± 0.26; `Cn1cc(/C=C2\C(=O)Nc3cccnc32)c2ccccc21`: 0.84 ± 0.29; `C=CC(=O)Nc1cccc(Nc2nc(Nc3ccc(N4CCN(C(C)=O)CC4)cc3OC)ncc2C(F)(F)F)c1` [Rociletinib (CO-1686, AVL-301)]: -0.855 ± 0.71.

Regarding `Cc1ccc(Nc2nccc(N(C)c3ccc4c(C)n(C)nc4c3)n2)cc1S(N)(=O)=O` [Pazopanib], the “cell viability z-score within plate” value was -0.34 ± 0.86. For `Cc1ccc(Nc2nccc(N(C)c3ccc4c(C)n(C)nc4c3)n2)cc1S(N)(=O)=O`, the “cell viability z-score within plate” value was -0.43 ± 0.49. Next, `Cc1ccc(C(=O)Nc2cccc(C(F)(F)F)c2)cc1Nc1nc(-c2cccnc2)nc2c1cnn2C`: -0.436 ± 0.34. Next, `Cc1cc(O)c2c(c1)C(=O)c1cccc(O)c1C2=O` [Chrysophanic Acid]: 0.539 ± 0.3; `COc1cc2c(c(OC)c1OC)-c1c(cc3c(c1OC)OCO3)CC(C)C(C)C2` (stereo not given) [Schisandrin B (Sch B)]: 0.407 ± 0.2; `CN1CCN(c2ccc3nc(-c4c(N)c5c(F)cccc5[nH]c4=O)[nH]c3c2)CC1` [Dovitinib (TKI-258) Dilactic Acid]: 0.322 ± 0.38.

As for `CN(C)C/C=C/C(=O)Nc1cc2c(Nc3ccc(F)c(Cl)c3)ncnc2cc1O[C@H]1CCOC1` [Afatinib (BIBW2992)], the “cell viability z-score within plate” value was -0.688 ± 0.67. Next, `C=CC(=O)Nc1cccc(Nc2nc(Nc3ccc(Oc4ccnc(C(=O)NC)c4)cc3)ncc2F)c1`: 0.519 ± 0.21.
